Inconclusive results are not listed. Activity calls are given as the source filed them. Unless noted, calls follow the shape of the dose curve; as a rule, active = well fitted curve in the direction sought with a large enough effect in the repeat runs; inconclusive = weak or mixed curves; inactive = no such curve, though single readings can be large; an effect the other way counts as inactive or inconclusive.
Assays:
[1] = qHTS assay to identify small molecule agonists of the sonic hedgehog signaling (Shh) pathway - cell viability counter screen (AID 1259366); also: nearly all actives have a fitted effect of over 50% in size; also: potency is read from the fitted curve at half-maximal effect
Summary of the method: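 NIH/3T3-derived 3T3 Gli1-Luc cells (stable Gli1-responsive firefly luciferase reporter) were seeded, rested 4 hr at 37 C/5% CO2, then exposed to compounds in DMSO for 24 hr; viability was read by CellTiter-Fluor fluorescence in the same wells.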

[2] = qHTS assay to identify small molecule antagonists of the sonic hedgehog signaling (Shh) pathway - cell viability counter screen (AID 1259367); also: nearly all actives have a fitted effect of over 55% in size; also: potency is read from the fitted curve at half-maximal effect
Summary of the method: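 Cells: 3T3 Gli1-Luc, 2,000/well, 4 hr pre-incubation. Compounds in DMSO, then conditioned medium. Incubation 24 hr, 37C, 5% CO2. CellTiter-Fluor at 23 hr, 1 hr, fluorescence.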

[3] = qHTS assay to identify small molecule agonists of the sonic hedgehog signaling (Shh) pathway (AID 1259368; calls by dose curve; also: series mostly up to about 92 µM; nearly all actives have a fitted effect of over 15% in size)
Summary of the method: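 3T3Gli1-Luc (NIH/3T3 clone, stable Gli1-Luc); 4 hr pre-incubation, then cpd in DMSO 24 hr, 37 C/5% CO2; luciferase reagent 30 min RT; luminescence.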

[4] = qHTS assay to identify small molecule agonists of the estrogen receptor beta (ER-beta) signaling pathway - cell viability counter screen (AID 1259380); also: nearly all actives have a fitted effect of over 30% in size
Summary of the method: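 HEK293T ER-beta-UAS-bla; 2% CS-FBS; 6 hr pre-plate, 16 hr cpd at 37C/5% CO2; LiveBLAzer read first, then CellTiter-Glo 30 min RT, luminescence.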

[5] = qHTS assay to identify small molecule antagonists of the estrogen receptor beta (ER-beta) signaling pathway - cell viability counter screen (AID 1259382); also: series mostly up to about 92 µM; nearly all actives have a fitted effect of over 55% in size
Summary of the method: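 Cells: ER-beta-UAS-bla HEK293T, 2,000/well, 2% CS-FBS, 6 hr settle. Cpd + E2 (1nM final), 16 hr, 37C/5% CO2. Bla FRET substrate 2 hr RT, then CellTiter-Glo 30 min RT, luminescence.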

[6] = qHTS assay to identify small molecule agonists or antagonists of the thyroid stimulating hormone receptor (TSHR) signaling pathway - wild type cell line counter screen (AID 1259384; calls by dose curve)
Summary of the method: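 Counter screen in untransfected Hek293: compounds (15-point titration, triplicate) plus phosphodiesterase inhibitor Ro20-1724 added after 18 h plating; 30 min RT. Intracellular cAMP via competitive d2/cryptate immunoassay, 1 h incubation.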

[7] = biological target: Thyrotropin receptor (Homo sapiens) (UniProt P16473); test: qHTS assay to identify small molecule antagonists of the thyroid stimulating hormone receptor (TSHR) signaling pathway (AID 1259385; calls by dose curve; also: nearly all actives have a fitted effect of over 20% in size)
Summary of the method: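 Antagonist mode: compound-treated TSHR-expressing HEK293 cells were stimulated with 1.5 ng/mL TSH (final) in presence of Ro20-1724 for 30 min at RT. HTRF cAMP detection after 1 h; each compound tested at 15 concentrations, triplicate.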

[8] = biological target: Progesterone receptor (Homo sapiens) (UniProt P06401); test: qHTS assay to identify small molecule agonists of the progesterone receptor (PR) signaling pathway (AID 1346784; calls by dose curve; also: nearly all actives have a fitted effect of over 30% in size)
Summary of the method: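 PR-UAS-bla HEK 293T cells carrying a UAS-driven beta-lactamase reporter were seeded in medium with 2% charcoal-stripped FBS, preincubated 6 hr at 37C, then exposed to compounds in DMSO for 16 hr; agonism was read by LiveBLAzer B/G FRET fluorescence.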

[9] = biological target: Progesterone receptor (Homo sapiens) (UniProt P06401); test: qHTS assay to identify small molecule antagonists of the progesterone receptor (PR) signaling pathway (AID 1346795; active = well fitted inhibition curve with a large enough effect in the signal ratio in the repeat runs, not every such curve was filed as active; the % refers to the signal ratio)
Summary of the method: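 PR-UAS-bla HEK293T cells carrying a UAS-driven beta-lactamase reporter were plated in medium with 2% charcoal-stripped FBS and rested 6 hr at 37C. Compounds were added with 1 nM R5020 (final) for 16 hr, then FRET substrate loaded 2 hr at room temperature.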

[10] = qHTS assay to identify small molecule antagonists of the progesterone receptor (PR) signaling pathway - cell viability counter screen (AID 1346798); also: series mostly up to about 92 µM; nearly all actives have a fitted effect of over 50% in size
Summary of the method: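 PR-UAS-bla HEK293T cells in medium with 2% charcoal-stripped FBS were treated with compounds plus R5020 for 16 hr at 37C. Cell viability was then read by CellTiter-Glo luminescence after 30 min at room temperature in the same wells.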

[11] = qHTS assay to identify small molecule agonists of the progesterone receptor (PR) signaling pathway - cell viability counter screen (AID 1346799; calls by dose curve; also: nearly all actives have a fitted effect of over 45% in size)
Summary of the method: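 PR-UAS-bla HEK293T cells, 3,000 per well in medium with 2% charcoal-stripped FBS, were preincubated 6 hr at 37C, then exposed to compounds for 16 hr; viability was read as CellTiter-Glo luminescence after 30 min at room temperature.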

[12] = qHTS assay to identify small molecule antagonists of the TGF-beta/Smad signaling pathway - cell viability counter screen (AID 1346824); also: nearly all actives have a fitted effect of over 50% in size
Summary of the method: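 Cytotoxicity counter-screen run in the same wells as the beta-lactamase Smad reporter read: CellTiter-Glo luminescence after 30 min at room temperature. HEK 293T SBE-bla cells had 5 hr compound exposure at 37 C with TGF-beta1 (0.25 ng/mL stock).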

[13] = qHTS assay to identify small molecule agonists of the TGF-beta/Smad signaling pathway - cell viability counter screen (AID 1346829); also: top concentration of the series differs between compounds; nearly all actives have a fitted effect of over 45% in size
Summary of the method: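 In parallel with the Smad reporter read, viability of HEK 293T cells stably carrying SBE-bla is quantified by ATP luminescence following 5 hr compound treatment.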

[14] = qHTS assay to identify small molecule agonists of the androgen receptor (AR) signaling pathway in the presence of an antagonist - cell viability counter screen (AID 1259379);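 also: MDA-kb2 human breast cancer cells carrying an MMTV luciferase reporter; series mostly up to about 92 µM; nearly all actives have a fitted effect of over 25% in size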
Summary of the method: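 Cells: MDA-kb2 (MMTV-luc, AR and GR elements), 3,000/well, 5 hr settle. Added: nilutamide 3.0uM final, then compounds (15 conc.). Incubation: 16 hr, 37C, no CO2. Read-out: CellTiter-Fluor, 1 hr, fluorescence.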

[15] = biological target: Androgen receptor (Homo sapiens) (UniProt P10275); test: qHTS assay to identify small molecule agonists of the androgen receptor (AR) signaling pathway in the presence of an antagonist (AID 1259381; calls by dose curve; also: nearly all actives have a fitted effect of over 15% in size)
Summary of the method: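 MDA-kb2 cells, 3,000/well, rested 5hr at 37C/0% CO2 → nilutamide 3.0uM final or buffer → compounds, 15 conc. → 16hr at 37C → ONE-Glo, 30min RT → luminescence.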

[16] = biological target: Estrogen receptor (Homo sapiens) (UniProt P03372); test: qHTS assay to identify small molecule agonists of the estrogen receptor alpha (ER-alpha) signaling pathway in the presence of an antagonist (AID 1259383; calls by dose curve; also: top concentration of the series differs between compounds; nearly all actives have a fitted effect of over 15% in size)
Summary of the method: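 VM7Luc4E2, endog. ER-alpha + 4×ERE-luc; charcoal-stripped FBS, phenol red-free, 5 d; 24hr plating; +10.0nM ICI-182,780 (final); cpds 15 conc, 22hr, 37C/5% CO2; ONE-Glo luminescence.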

[17] = biological target: Estrogen receptor beta (Homo sapiens) (UniProt Q92731); test: qHTS assay to identify small molecule agonists of the estrogen receptor beta (ER-beta) signaling pathway (AID 1259377; active = well fitted activation curve with a large enough effect in the signal ratio in the repeat runs, not every such curve was filed as active; the % refers to the signal ratio)
Summary of the method: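 ER-beta-UAS-bla HEK293T (GripTite) cells carrying a UAS-driven beta-lactamase reporter, in medium with 2% charcoal-stripped FBS, were exposed to compounds for 16 hr at 37C; LiveBLAzer B/G FRET substrate was then added and fluorescence read after 2 hours at room temperature.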

[18] = qHTS assay to identify small molecule antagonists of the sonic hedgehog signaling (Shh) pathway (AID 1259369; calls by dose curve; also: nearly all actives have a fitted effect of over 45% in size)
Summary of the method: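 3T3Gli1-Luc, conditioned-medium-stimulated, 24hr cpd, 37C/5% CO2; Gli1-driven firefly Luc luminescence after 30min RT with luciferase reagent. Cells plated 4hr before cpd.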

[19] = qHTS assay to identify small molecule agonists of the estrogen receptor alpha (ER-alpha) signaling pathway in the presence of an antagonist - cell viability counter screen (AID 1259386);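 also: series mostly up to about 92 µM; cells exposed to compounds for 22 h at 37 °C before the viability read; nearly all actives have a fitted effect of over 30% in size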
Summary of the method: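 VM7Luc4E2, stripped-serum pre-culture 5 d; 24hr plating; +ICI-182,780 10.0nM final; cpds 15 conc, 22hr, 37C/5% CO2; CellTiter-Fluor added at 21hr, fluorescence 1hr later.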
% is scaled to controls: 0 for no effect and ±100 for the full control effect.

Chain of Thyrotropin receptor (Homo sapiens) (P16473 whole entry, looked up): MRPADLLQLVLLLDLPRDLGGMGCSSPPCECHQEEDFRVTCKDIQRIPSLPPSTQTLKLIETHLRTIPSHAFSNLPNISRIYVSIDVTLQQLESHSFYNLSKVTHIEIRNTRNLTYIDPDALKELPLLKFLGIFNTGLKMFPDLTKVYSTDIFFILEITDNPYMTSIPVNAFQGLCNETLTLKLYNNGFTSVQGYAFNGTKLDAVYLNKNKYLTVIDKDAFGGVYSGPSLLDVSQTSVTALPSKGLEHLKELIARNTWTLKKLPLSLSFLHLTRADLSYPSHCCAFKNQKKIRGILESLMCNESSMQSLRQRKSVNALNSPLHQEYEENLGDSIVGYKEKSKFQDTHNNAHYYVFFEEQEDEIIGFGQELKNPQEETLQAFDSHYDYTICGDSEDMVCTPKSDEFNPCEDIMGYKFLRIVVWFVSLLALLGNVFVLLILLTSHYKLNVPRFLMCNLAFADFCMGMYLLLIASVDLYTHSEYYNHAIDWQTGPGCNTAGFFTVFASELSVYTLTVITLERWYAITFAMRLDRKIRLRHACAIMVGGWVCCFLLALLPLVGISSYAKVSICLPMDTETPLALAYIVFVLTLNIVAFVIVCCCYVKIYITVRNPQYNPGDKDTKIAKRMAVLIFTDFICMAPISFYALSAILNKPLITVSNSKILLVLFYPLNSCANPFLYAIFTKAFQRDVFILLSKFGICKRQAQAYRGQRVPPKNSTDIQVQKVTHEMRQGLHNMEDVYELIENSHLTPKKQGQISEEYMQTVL
Chain of Estrogen receptor beta (Homo sapiens) (Q92731 whole entry, looked up): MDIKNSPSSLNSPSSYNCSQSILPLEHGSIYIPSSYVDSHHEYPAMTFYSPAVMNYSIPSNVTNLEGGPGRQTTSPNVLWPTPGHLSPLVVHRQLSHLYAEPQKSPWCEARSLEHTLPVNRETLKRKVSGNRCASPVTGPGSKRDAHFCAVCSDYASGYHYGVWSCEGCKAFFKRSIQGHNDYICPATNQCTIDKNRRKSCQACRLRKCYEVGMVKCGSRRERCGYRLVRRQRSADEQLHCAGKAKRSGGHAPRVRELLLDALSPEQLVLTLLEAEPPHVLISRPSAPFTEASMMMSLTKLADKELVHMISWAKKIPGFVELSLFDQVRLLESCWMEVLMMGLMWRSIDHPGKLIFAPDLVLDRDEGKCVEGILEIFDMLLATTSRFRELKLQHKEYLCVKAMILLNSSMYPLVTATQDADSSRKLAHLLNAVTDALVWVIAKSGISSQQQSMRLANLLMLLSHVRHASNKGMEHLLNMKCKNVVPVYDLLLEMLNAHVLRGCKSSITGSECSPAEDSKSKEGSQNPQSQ
Chain of Progesterone receptor (Homo sapiens) (P06401 whole entry, looked up): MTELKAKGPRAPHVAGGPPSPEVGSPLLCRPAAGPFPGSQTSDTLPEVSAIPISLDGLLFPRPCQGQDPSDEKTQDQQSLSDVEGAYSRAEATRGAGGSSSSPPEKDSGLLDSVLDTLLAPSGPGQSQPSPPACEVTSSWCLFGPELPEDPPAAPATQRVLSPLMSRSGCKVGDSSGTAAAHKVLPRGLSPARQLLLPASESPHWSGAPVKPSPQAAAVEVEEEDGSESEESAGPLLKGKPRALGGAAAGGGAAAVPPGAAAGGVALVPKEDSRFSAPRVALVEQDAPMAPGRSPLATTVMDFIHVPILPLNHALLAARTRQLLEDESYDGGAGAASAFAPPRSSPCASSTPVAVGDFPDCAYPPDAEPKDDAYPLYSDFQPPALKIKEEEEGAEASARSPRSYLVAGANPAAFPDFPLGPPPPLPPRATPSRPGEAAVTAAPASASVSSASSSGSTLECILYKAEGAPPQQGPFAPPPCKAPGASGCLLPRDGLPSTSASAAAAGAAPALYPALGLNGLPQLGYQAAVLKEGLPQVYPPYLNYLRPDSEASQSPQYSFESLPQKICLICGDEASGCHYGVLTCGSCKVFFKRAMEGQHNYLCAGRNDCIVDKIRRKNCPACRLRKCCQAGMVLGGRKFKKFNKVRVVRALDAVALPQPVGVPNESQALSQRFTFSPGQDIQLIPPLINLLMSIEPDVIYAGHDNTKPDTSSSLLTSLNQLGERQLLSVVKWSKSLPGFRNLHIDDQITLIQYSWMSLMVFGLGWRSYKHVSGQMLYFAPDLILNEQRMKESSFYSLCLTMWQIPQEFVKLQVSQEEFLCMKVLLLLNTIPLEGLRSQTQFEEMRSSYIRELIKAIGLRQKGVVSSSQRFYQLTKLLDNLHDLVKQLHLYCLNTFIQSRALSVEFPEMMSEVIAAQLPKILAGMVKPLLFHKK
Chain of Androgen receptor (Homo sapiens) (P10275 whole entry, looked up): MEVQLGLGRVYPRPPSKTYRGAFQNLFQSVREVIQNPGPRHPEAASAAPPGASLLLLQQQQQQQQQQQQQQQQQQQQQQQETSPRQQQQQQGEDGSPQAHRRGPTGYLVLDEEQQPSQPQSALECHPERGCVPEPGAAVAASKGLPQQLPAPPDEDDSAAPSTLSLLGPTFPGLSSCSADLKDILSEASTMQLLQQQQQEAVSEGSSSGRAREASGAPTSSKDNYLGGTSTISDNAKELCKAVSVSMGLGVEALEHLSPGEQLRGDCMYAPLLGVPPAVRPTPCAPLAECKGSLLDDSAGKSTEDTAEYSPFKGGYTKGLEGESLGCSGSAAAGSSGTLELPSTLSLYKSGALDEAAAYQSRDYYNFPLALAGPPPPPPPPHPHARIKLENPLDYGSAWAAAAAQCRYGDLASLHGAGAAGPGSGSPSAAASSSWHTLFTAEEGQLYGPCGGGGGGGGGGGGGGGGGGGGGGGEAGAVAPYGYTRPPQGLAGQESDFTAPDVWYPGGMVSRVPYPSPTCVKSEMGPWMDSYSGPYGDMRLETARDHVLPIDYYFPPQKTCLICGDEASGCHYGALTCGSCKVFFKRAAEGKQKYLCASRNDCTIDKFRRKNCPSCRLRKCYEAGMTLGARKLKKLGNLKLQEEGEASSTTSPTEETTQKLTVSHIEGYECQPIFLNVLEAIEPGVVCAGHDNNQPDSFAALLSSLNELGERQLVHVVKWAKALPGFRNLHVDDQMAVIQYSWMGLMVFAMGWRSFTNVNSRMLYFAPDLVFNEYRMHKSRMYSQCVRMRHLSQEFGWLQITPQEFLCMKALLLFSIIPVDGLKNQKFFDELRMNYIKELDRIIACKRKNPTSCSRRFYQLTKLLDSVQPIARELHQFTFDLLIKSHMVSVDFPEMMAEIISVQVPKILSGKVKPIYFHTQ
Chain of Estrogen receptor (Homo sapiens) (P03372 whole entry, looked up): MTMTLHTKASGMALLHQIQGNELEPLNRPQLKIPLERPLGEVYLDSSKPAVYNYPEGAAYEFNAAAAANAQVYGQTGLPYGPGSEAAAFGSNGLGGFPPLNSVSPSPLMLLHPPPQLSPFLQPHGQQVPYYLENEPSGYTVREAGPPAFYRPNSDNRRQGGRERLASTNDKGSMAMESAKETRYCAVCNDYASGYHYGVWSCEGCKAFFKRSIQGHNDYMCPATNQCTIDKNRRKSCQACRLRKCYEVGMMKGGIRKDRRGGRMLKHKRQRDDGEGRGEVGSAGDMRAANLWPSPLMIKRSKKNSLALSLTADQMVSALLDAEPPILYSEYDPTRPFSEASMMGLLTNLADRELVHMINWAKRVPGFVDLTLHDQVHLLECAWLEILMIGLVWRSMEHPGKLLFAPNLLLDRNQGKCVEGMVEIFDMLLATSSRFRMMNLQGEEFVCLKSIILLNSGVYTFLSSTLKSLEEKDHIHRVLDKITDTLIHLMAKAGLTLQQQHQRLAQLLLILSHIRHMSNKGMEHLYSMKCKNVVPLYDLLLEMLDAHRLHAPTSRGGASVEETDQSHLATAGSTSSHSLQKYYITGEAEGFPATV

Nc1c(NC/C=C\COc2cc(CN3CCCCC3)ccn2)c(=O)c1=O
active: Potency [1] 5.17 µM | Potency [2] 5.17 µM
inactive: activity change [3] -1% [at 18.9 µM] | activity change, negative = cytotoxicity [4] 1.31% [at 19 µM] | activity change, negative = cytotoxicity [5] 0.149% [at 19 µM] | cAMP activity change [6] -0.455% [at 18.9 µM] | activity change, negative = inhibition [7] -4.41% [at 19 µM] | activation [8] 1.78% [at 19 µM] | activity change, negative = inhibition [9] 9.62% [at 18.9 µM] | activity change, negative = cytotoxicity [10] 4.14% [at 18.9 µM] | activity change, negative = cytotoxicity [11] -2.25% [at 19 µM] | viability change, negative = cytotoxic [12] 0.148% [at 15.8 µM] | activity change, negative = cytotoxicity [13] 2.86% [at 15.8 µM]

Cc1nc2n(c(=O)c1CCN1CCC(C(=O)c3ccc(F)cc3)CC1)CCS2
inactive: Potency [1] | Potency [2] | outcome [3] | Potency [14] | outcome [4] | outcome [15] | outcome [5] | outcome [16] | outcome [6] | outcome [7] | Potency [8] | Potency [9] | Potency [11] | outcome [12] | outcome [13]

O=C(O)c1ccccc1C(=O)Nc1ccc(S(=O)(=O)Nc2nccs2)cc1
inactive: Potency [1] | Potency [2] | outcome [3] | Potency [17] | Potency [14] | outcome [15] | outcome [5] | Potency [8] | Potency [9] | Potency [10] | Potency [11] | outcome [12] | outcome [13]

Cc1cccc(NC(=S)N(C)C)c1
inactive: Potency [1] | Potency [2] | Potency [18] | Potency [17] | Potency [14] | outcome [4] | outcome [6] | outcome [7] | Potency [19] | Potency [11] | outcome [12] | outcome [13]

O=C(O)Cc1cccc(-c2cc(CCCCCCc3ccc(O[C@H]4O[C@H](CO)[C@@H](O)[C@H](O)[C@@H]4O)c(-c4cccc(CC(=O)O)c4)c3)ccc2O[C@H]2O[C@H](CO)[C@@H](O)[C@H](O)[C@@H]2O)c1
inactive: viability change, negative = cytotoxic [1] 1.74% [at 0.349 µM] | viability change, negative = cytotoxic [2] 3.56% [at 0.349 µM] | activity change [3] -0.0491% [at 0.349 µM] | activity change, negative = cytotoxicity [14] 1.29% [at 0.35 µM] | activity change, negative = cytotoxicity [4] 7.37% [at 0.349 µM] | activity change, negative = cytotoxicity [5] 7.67% [at 0.349 µM] | cAMP activity change [6] -6.17% [at 0.349 µM] | activity change, negative = inhibition [7] -1.92% [at 0.349 µM] | activity change, negative = cytotoxicity [19] 4.6% [at 0.349 µM] | activation [8] 1.15% [at 0.349 µM] | activity change, negative = inhibition [9] 0.629% [at 0.348 µM] | activity change, negative = cytotoxicity [10] 8.15% [at 0.348 µM] | viability change, negative = cytotoxic [12] 10.9% [at 0.29 µM] | activity change, negative = cytotoxicity [13] 10.8% [at 0.29 µM]

CC(C)=CC(C)(C)C
inactive: Potency [1] | Potency [2] | outcome [3] | Potency [17] | Potency [14] | outcome [4] | outcome [5] | outcome [6] | outcome [7] | Potency [19] | Potency [8] | Potency [9] | Potency [10] | Potency [11] | outcome [13]

Cc1ncc([N+](=O)[O-])n1CC(O)CCl (configuration not stated)
inactive: Potency [1] | Potency [2] | outcome [3] | Potency [14] | outcome [4] | outcome [15] | outcome [5] | outcome [6] | outcome [7] | Potency [19] | Potency [8] | Potency [9] | Potency [11] | outcome [12] | outcome [13]
